Hits are enriched below; roughly 19% of the tested compounds scored in any of these assays.
TDP1 inh – qHTS Assay for Inhibitors of Tyrosyl-DNA Phosphodiesterase (TDP1); Potency, µM (series often up to 130 µM), for inactives: top-dose activity change, negative = inhibition, hits mostly inhibitors; recombinant TDP1, AlphaScreen DNA substrate cleavage; Tyrosyl-DNA phosphodiesterase 1 (Homo sapiens), Q9NUW8; 350,000 tested, 0.28% active; AID 485290, 2010; further: nearly all actives have a fitted effect of over 40% in size
Target sequence (Q9NUW8 whole entry, looked up): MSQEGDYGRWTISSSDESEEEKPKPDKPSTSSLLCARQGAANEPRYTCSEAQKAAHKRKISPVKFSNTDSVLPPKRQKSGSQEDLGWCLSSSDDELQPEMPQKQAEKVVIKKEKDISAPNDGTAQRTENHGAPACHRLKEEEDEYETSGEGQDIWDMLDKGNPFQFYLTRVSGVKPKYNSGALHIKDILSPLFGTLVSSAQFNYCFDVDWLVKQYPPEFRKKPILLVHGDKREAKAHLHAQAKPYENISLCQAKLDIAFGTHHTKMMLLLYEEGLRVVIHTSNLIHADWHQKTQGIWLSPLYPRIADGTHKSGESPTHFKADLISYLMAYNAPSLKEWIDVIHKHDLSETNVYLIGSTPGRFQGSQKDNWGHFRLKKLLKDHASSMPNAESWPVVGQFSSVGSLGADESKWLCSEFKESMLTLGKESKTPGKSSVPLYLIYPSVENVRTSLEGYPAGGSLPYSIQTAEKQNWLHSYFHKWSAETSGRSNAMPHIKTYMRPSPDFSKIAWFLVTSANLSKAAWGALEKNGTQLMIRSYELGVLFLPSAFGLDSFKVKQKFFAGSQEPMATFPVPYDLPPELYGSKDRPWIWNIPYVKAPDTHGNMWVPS
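Signal: AlphaScreen proximity between streptavidin donor and anti-FITC acceptor beads on intact substrate. Reaction: Tdp1 1 nM, substrate 15 nM final, 5 min RT after 15 min compound preincubation.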
TDP1 cell CPT – qHTS for Inhibitors of human tyrosyl-DNA phosphodiesterase 1 (TDP1): qHTS in cells in presence of CPT. 420,000 tested, 12% active. Potency, µM (highest dose often 46.2 µM), inactives show top-dose activity change, negative = growth inhibition, hits mostly inhibitors. chicken DT40 Tdp1-/-;hTDP1 cells + 20 nM CPT, ATP luminescence, 48 h. AID 686979, 2013; further: nearly all actives have a fitted effect of over 55% in size
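Cell growth measured by CellTiter-Glo luminescence after a minimum 48 h, 37 C compound exposure with 20 nM CPT in Tdp1-knockout DT40 cells stably expressing hTDP1, seeded 400/well; qHTS titration format.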
Gal4-VP16 FLuc – VP16 counterscreen qHTS for inhibitors of ROR gamma transcriptional activity. Drosophila S2 Gal4-VP16 UAS-luciferase, luminescence, 20 h. Potency, µM (doses to about 53.6 µM), for the others: top-dose activity, negative = inhibition, most hits filed as inhibitors. 310,000 tested, 3.5% active. AID 2546, 2010;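 further: Gal4-VP16 expression switched on by copper sulfate through the metallothionein promoter; nearly all actives have a fitted effect of over 50% in size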
RORgamma inh – qHTS for inhibitors of ROR gamma transcriptional activity. Drosophila S2 Gal4-RORgamma UAS-luciferase reporter, 20 h. Nuclear receptor ROR-gamma (Mus musculus), P51450. 310,000 tested, 5.4% active. Potency, µM (series often up to 53.6 µM), inactives show top-dose activity change, negative = inhibition, hits mostly inhibitors; further: nearly all actives have a fitted effect of over 60% in size
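Drosophila S2 cells stably expressing Gal4-DBD/mouse RORγ fusion under metallothionein promoter plus UAS-luciferase; compound 1 h, then 700 uM CuSO4 induction for 20 h at ambient temperature; inhibition read as reduced luminescence.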
DT40 TDP1 no CPT – qHTS for Inhibitors of human tyrosyl-DNA phosphodiesterase 1 (TDP1): qHTS in cells in absence of CPT; DT40 Tdp1-/- hTDP1 cells, no CPT, ATP luminescence, 48 h; Potency, µM (top dose mostly 46.2 µM), for inactives: at the top dose activity change, negative = growth inhibition, usual class: inhibitors; 420,000 tested, 15% active; AID 686978, 2013; further: nearly all actives have a fitted effect of over 55% in size
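A cellular qHTS used chicken DT40 cells lacking endogenous Tdp1 but carrying stably transfected human TDP1. Compounds were applied without camptothecin, and cell growth kinetics were judged by ATP-dependent luminescence after ≥48 hr.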
Starred values were filed as active, the others as inactive; ? = inconclusive; / = not tested or not shown; ! = not confirmed by another sample; [ ] = remark or other dose. The call rests on the fitted dose curve; in most records, active means well fitted curve in the direction sought with a large enough effect; inconclusive means small, poorly fitted or top-dose-only effect, or another doubt; inactive means no such curve, though single readings can be large; an effect the other way counts as inactive or inconclusive. On the % scale 0 is the no-effect control and ±100 the full control effect; potency means the concentration at half of the fitted maximal effect.

SMILES	TDP1 inh	TDP1 cell CPT	Gal4-VP16 FLuc	RORgamma inh	DT40 TDP1 no CPT
OC(c1ccccc1)(c1nc(-c2cc3ccccc3o2)cs1)C(F)(F)F (stereo not drawn)	/	20.6µM*	/	/	16.4µM*
Cc1cc(NC(=O)C2CCCCC2)n(-c2nc3ccccc3[nH]2)n1	7.8%	23.1µM*	1.41µM*	1.58µM*	16.4µM*
O=C1CN(C(=O)c2ccc(S(=O)(=O)N3CCCCC3)cc2)C(c2ccc(F)cc2)c2cc(Cl)ccc2N1 (stereo not drawn)	5.9%	?	/	/	?
Cc1nc(SCC(=O)N(CC(C)C)C2CCS(=O)(=O)C2)c2c(C)c(C)sc2n1 (stereo not drawn)	-0.4%	-9.6%	/	/	-9.3%
Cc1ccc(-c2ccc(/C=C(\C#N)C(N)=S)n2C)cc1	5.1%	-0.7%	?	2.24µM*	-12.2%
O=C(CC12CC3CC(CC(C3)C1)C2)NC(=S)NCc1ccccc1	-2.7%	?	1.58µM*	2µM*	18.4µM*
CCC(=O)Nc1cccc(NC(C)=O)c1	-6.6%	/	-3.2%	2.7%	/
COc1cccc(N2CCN(c3ncnc4c3c(-c3ccccc3)cn4-c3cccc(C(F)(F)F)c3)CC2)c1	13.0%	-14.6%	/	/	?
CCC(=O)NC(c1ccco1)c1cc(Cl)c2cccnc2c1O (stereo not drawn)	0.2%	?	2.82µM*	1.41µM*	3.66µM*
Nc1nc(Cl)nc2ccc(Br)cc12	4.2%	?	-7.4%	-1.6%	11.6µM*
CCOC(=O)c1sc2nc(CC(=O)OC)nc(NCC(=O)OC)c2c1C	3.9%	0.2%	-7.9%	22.7%	-1.3%
O=C(NCc1ccccc1)N1CCN(c2ccc(F)cc2)CC1	2.6%	18.4µM*	4.8%	-16.2%	14.6µM*
COc1ccc(-c2cc(-c3nnc(COC(=O)C4CC4C)o3)c3ccccc3n2)cc1OC (stereo not drawn)	5.4%	20.6µM*	-0.7%	16.1%	16.4µM*
CC(=O)N1CC=CC1(CC(C)C)C(=O)NCc1cc(F)cc(C(F)(F)F)c1 (stereo not drawn)	0.0%	-10.5%	23.9%	-7.6%	-11.0%
COc1ccc(S(=O)(=O)NCCSCc2cccc(C)c2)cc1Br	-4.0%	2.1%	-1.0%	7.1%	-15.2%
CCOC(=O)c1cc2sccc2n1CC(=O)OC(C)C	6.3%	-7.6%	3.1%	-9.8%	-5.1%
Clc1c(CSc2nc3ccccc3o2)nc2sccn12	0.0%	?	-9.5%	?	-25.1%
CCOC(=O)[C@@H]1[C@H]2COc3ccc(Br)cc3[C@@H]2N2C(=O)N(c3ccc(F)cc3)C(=O)[C@@]12C	0.5%	?	/	/	?
O=C(Nc1ccccc1)N1CCN(c2ccc(F)cc2)CC1	1.2%	?	0.6%	-27.3%	?
O=C1c2oc3ccccc3c(=O)c2C(c2cccc(F)c2)N1CCCO (stereo not drawn)	1.0%	-8.2%	3.0%	0.2%[10 µM]	1.7%
COc1cc(/C=C/C(=O)NC2CCCCC2)cc(OC)c1OC	2.8%	-3.3%	-6.1%	?	-0.2%
NNC(=O)CSc1ncc(-c2ccccc2)[nH]1	2.7%	0.2%	2.2%	-0.3%	15.5%
O=C/C(=C\Nc1ccccn1)c1nc2cc(Cl)ccc2o1	-6.6%	?	10µM*	5.62µM*	?
CCCCCOc1c(Cl)cc(C(=O)N(Cc2ccc(C)o2)C2CCS(=O)(=O)C2)cc1Cl (stereo not drawn)	4.9%	18.4µM*	/	/	16.4µM*
Cc1nc2sc(C(c3cccc(F)c3)N3CCC(O)CC3)c(O)n2n1 (stereo not drawn)	0.0%	-3.1%	-2.4%	-28.3%	-14.2%
SMILES	TDP1 inh	TDP1 cell CPT	Gal4-VP16 FLuc	RORgamma inh	DT40 TDP1 no CPT
COc1ccccc1CNc1ncnc2ccc(-c3cccc(NS(C)(=O)=O)c3)cc12	/	1.64µM*	?	?	1.46µM*
CC1Cc2ccccc2N1C(=O)c1cnc2sccn2c1=O (stereo not drawn)	6.5%	-0.5%	12.2%	-4.6%	0.8%
COc1ccc(C)cc1NC(=O)c1nn(-c2ccccc2)cc1OC	0.7%	?	-11.8%	-43.8%	20.6µM*
COc1cccc(NC(=S)NC(=O)/C=C/c2ccco2)c1	2.7%	18.4µM*	?	11.2µM*	14.6µM*
O=C1/C(=C\c2ccco2)NC(=S)N1c1ccccc1	0.0%	-13.2%	0.7%	20.6%	29.1µM*
COc1cccc(/C=N/NC(=O)c2[nH]nc3c2CCc2ccccc2-3)c1	5.1%	4.11µM*	6.8%	-18.2%	4.11µM*
CCOC(=O)Nc1ccc2c(c1)N(C(=O)CN1CCN(C)CC1)c1ccccc1S2	2.1%	?	-12.3%	12.1%	?
COc1cc(-c2noc(CN3CCN(c4ccccc4)CC3)n2)cc(OC)c1OC	9.0%	?	/	/	20.6µM*
CCN(CC)CCN(C(=O)CCS(=O)(=O)c1ccccc1)c1nc2cc3c(cc2s1)OCO3	4.5%	8.2µM*	?	?	11.6µM*
CCCOc1ccc(F)cc1-c1cc(C(=O)Nc2ccc(OC)nc2)[nH]n1	/	?	/	/	18.4µM*
COc1ccc(NC(=O)C(NC(C)=O)C(=O)NCc2ccc(F)cc2)cc1 (stereo not drawn)	0.0%	-2.1%	-1.7%	13.2%	?
COc1ccccc1CNS(=O)(=O)c1ccc(N2CCCC2)cc1Br	0.9%[56.1 µM]	16.4µM*	/	/	?
COc1ccc(CN(C)CC(=O)Nc2c(C)cccc2C)c(OC)c1	0.0%	?	-1.9%	-4.2%	?
COc1ccc(N2CCN(C3C(=O)Nc4ccccc4-n4nnnc43)CC2)cc1 (stereo not drawn)	/	-7.8%	/	/	-25.7%
C/C(N)=C(/C#N)C(=O)CSc1nc2ccccc2c(=O)n1CCCOC(C)C	0.0%	?	-9.6%	?	23.1µM*
O=C(NCCc1ccccc1)C1CCN(c2nc3ccccc3o2)CC1	6.0%	-8.9%	-10.3%	21.9%	-14.1%
COc1ccc(C(=O)O/N=C(\N)Cc2ccc([N+](=O)[O-])cc2)c(OC)c1	/	1.3µM*	-20.2%	1.1%	1.84µM*
COCCn1ccc2c(OCC(=O)NCCc3ccc(OC)c(OC)c3)cccc2c1=O	7.6%	6.3%	/	/	1.2%
Fc1ccc(C2Nc3cccc4cccc(c34)N2)cc1	/	?	6.0%	-0.3%	?
NC(=O)c1ccc(NCc2ccco2)c([N+](=O)[O-])c1	4.1%	-0.7%	-0.1%	13.5%	?
COc1cc(OC)cc(-c2cc3nc(C)c(CCC(=O)NC(C)CCc4ccco4)c(C)n3n2)c1 (stereo not drawn)	11.4%	?	-18.1%	?	16.4µM*
